Screens (PubChem BioAssay)
ELG1 repair inh: blocks ELG1-dependent DNA repair in HEK293T cells. Potency, µM (titrated, usually from 46.1 µM), without a hit: at the top dose activity change, negative = inhibition, actives largely listed as inhibitors. 330,000 tested, 2.3% active. HEK293T ELG1-luciferase reporter, luminescence, 16 h; DNA damage induced by 5-fluorouridine; further: on the % scale 0 is the no-effect control and ±100 the full control effect; nearly all actives have a fitted effect of over 55% in size
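Reporter activity after DNA damage by 5-fluorouridine is monitored. Compound-treated cells incubate 16 hr at 37 °C, then ONE-Glo is added for 30 min before luminescence reading.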
ELG1 genotox: genotoxicity induction in ELG1-luciferase HEK293T cells; AID 504466; 330,000 tested, 1.3% active; Potency, µM (top dose mostly 46 µM), for inactives: at the top dose activity change, positive = activation, hits mostly activators; HEK293T ELG1-luciferase reporter, luminescence, 16 h; further: % of control where 0% means no effect; nearly all actives have a fitted effect of over 60% in size
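HEK293T cells expressing luciferase-tagged ELG1 were treated with compound or DMSO for 16 hr at 37°C. Luciferase activity was then read after 30 min with ONE-Glo at room temperature; rising signal flags genetic stress.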
SMN2 splice up: increases expression of the SMN2 splice variant | 210,000 tested, 2.8% active | Potency, µM (highest dose often 46.1 µM), without a hit: at the highest dose activity change, positive = activation, most hits filed as activators | HEK293 SMN2-luciferase splicing reporter, luminescence, 30-36 h; further: % of control where 0% means no effect; nearly all actives have a fitted effect of over 55% in size
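qHTS luciferase splicing reporter: luminescence rises when SMN2 exon 7 is included in transfected HEK293 cells. Compound exposure lasted 30-36 h at 37C, with 4.5 mM final sodium butyrate as control, followed by a ONE-Glo read.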
NPC1 prom act: activators of NPC1 promoter | Huh7 NPC1 promoter luciferase reporter, 24 h | Potency, µM (top dose mostly 9.22 µM), inactives show at the highest dose activation, actives largely listed as activators | 320,000 tested, 2.4% active | AID 485313; further: % of control where 0% means no effect; nearly all actives have a fitted effect of over 60% in size
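Readout is luciferase luminescence, reflecting NPC1 promoter activation in stably transfected Huh7 cells after 24 h compound exposure at 37 °C in reduced-serum medium with 10% FBS.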
Rab9 prom act: activates the Rab9 promoter; Huh7 Rab9 promoter-luciferase reporter, luminescence, 24 h; Potency, µM (highest dose often 9.22 µM), inactives show at the top dose activation, negative = inhibition, usual class: activators; 320,000 tested, 2.8% active; AID 485297; further: % of control where 0% means no effect; nearly all actives have a fitted effect of over 60% in size
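Cell-based reporter: Huh7 stable for Rab9 promoter-driven luciferase, plated in reduced-serum medium with 10% FBS at 1500 cells/well, compound-treated 24 h at 37 °C, luminescence read after 10 min reagent.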
FLuc counter: firefly luciferase modulation, counter-screen for miR-21 project | P08659 | purified FLuc, Km substrates, luminescence inhibition | Potency, µM (highest dose often 57.5 µM), for the others: at the top dose activity change, negative = inhibition, usual class: inhibitors | 360,000 tested, 6.9% active;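 further: plate controls were vehicle for no effect and reference inhibitor for full effect; nearly all actives have a fitted effect of over 55% in size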
Target sequence (P08659 whole entry, looked up): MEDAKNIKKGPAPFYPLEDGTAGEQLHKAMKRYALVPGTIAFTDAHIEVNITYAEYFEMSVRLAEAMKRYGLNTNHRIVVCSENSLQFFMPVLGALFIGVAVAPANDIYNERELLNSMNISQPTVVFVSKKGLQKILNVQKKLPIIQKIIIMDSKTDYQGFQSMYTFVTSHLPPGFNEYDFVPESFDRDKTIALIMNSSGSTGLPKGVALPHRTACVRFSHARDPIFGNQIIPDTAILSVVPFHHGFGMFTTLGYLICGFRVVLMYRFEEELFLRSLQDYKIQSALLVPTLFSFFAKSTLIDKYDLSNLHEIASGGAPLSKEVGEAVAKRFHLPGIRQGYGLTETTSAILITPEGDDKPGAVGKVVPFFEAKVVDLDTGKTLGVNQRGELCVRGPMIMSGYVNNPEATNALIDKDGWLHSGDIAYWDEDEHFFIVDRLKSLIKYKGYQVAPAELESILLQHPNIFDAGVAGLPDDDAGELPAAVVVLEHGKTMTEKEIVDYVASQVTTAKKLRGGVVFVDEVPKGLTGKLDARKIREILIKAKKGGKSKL
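Purified P. pyralis luciferase, 10 nM final, with Km-level 10 uM D-luciferin and 10 uM ATP in 50 mM Tris acetate pH 7.5, 10 mM Mg acetate, 0.01% Tween-20, 0.05% BSA; 6-point qHTS titration about 60 µM downward; luminescence read.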
* = called active by the depositor; ? = inconclusive; / = no result given; [ ] = another dose, or the depositor's remark. Compounds with a hit are over-represented: about 9.3% of the library has one in this group of screens. The call rests on the fitted dose curve; in most records, active means well fitted curve in the direction sought with a large enough effect; inconclusive means small, poorly fitted or top-dose-only effect, or another doubt; inactive means no such curve, though single readings can be large; an effect the other way counts as inactive or inconclusive. Potency means the concentration at half of the fitted maximal effect.

SMILES | ELG1 repair inh | ELG1 genotox | SMN2 splice up | NPC1 prom act | Rab9 prom act | FLuc counter
CCN(CC)S(=O)(=O)c1ccc2c(c1)c(=O)c(C(=O)NCCCN(C)c1ccccc1)cn2C | ? | -14% | 11µM* | -1% | -5% | 3%
Cc1cc(C)cc(NC(=O)COC(=O)COc2cccc3c2OC(C)(C)C3)c1 | 0% | 0% | / | 1% | -2% | -2%
COc1cc(OC)c(OC)cc1/C=N/NC(=S)NCC1CCCO1 (centres undefined) | 18µM* | -4% | -24% | -5% | -1% | 5%
CCn1cc(C(=O)N2CCN(c3ccc(C)cc3)C(C)C2)c(=O)c2cc(S(=O)(=O)N3CCCC3)ccc21 (centres undefined) | / | / | -7% | / | / | 1%
COc1ccccc1C(=O)NC(=O)COC(=O)C1CC1C (centres undefined) | 21% | -7% | / | 8% | 0% | 8.5µM*
CC(=O)Nc1ccc(C(=O)Nc2ccc3c(c2)OCO3)cc1 | ? | 13% | 3% | 16% | 24% | ?
Cc1cccc(C)c1NC(=O)CCCSc1nnc(-c2ccc(Cl)cc2)n1-c1ccccc1 | 21µM* | -6% | -65% | -5% | -12% | 1%
CN(C(=O)c1ccncc1)c1nnc(-c2ccccn2)s1 | ? | ? | ? | 23% | ? | 17µM*
CCOc1ccc2nc(-c3ccccc3)[nH]c2c1 | ? | ? | 14µM* | 0.79µM* | ? | 1.1µM*
COc1ccc(C2=NN(C(=O)CSc3nnc(C)n3C)C(c3ccco3)C2)cc1 (centres undefined) | 0% | 4% | 2% | -18% | 1% | -13%
CC(C)(C)n1ncc2c(=O)n(Cc3c(F)cccc3Cl)cnc21 | 1% | -9% | -15% | 20% | 4% | 24µM*
CC(=O)N1CCOc2ccc(S(=O)(=O)Nc3cccc(C)c3)cc21 | 3% | -4% | / | 0% | 0% | 3%
CC(=O)c1c(C)[nH]c(C(=O)Nc2cccc(C)n2)c1C | ? | 1.6µM* | / | 0.35µM* | 0.45µM* | 8.5µM*
N#Cc1ccc(CSc2nnc(-c3ccncc3)n2CCc2ccccc2)cc1 | 23µM* | -6% | -26% | 0% | 8% | 3%
O=C(C1CC1)N1CCN(c2ccc(F)cc2)CC1 | ? | 2% | / | 1% | -1% | 2%
CCOC(=O)c1cnc2c(C)c(C)ccc2c1Nc1ccc(S(=O)(=O)Nc2ncccn2)cc1 | ? | 5% | ? | 2% | 9% | 19µM*
COc1ccc(C(=O)NCc2ccccc2OC)cc1 | 17% | 1% | 3% | 9% | -2% | -8%
Cc1ccc(-c2nc3ncccc3o2)cc1NC(=O)c1cc2ccccc2o1 | -2% | 0% | 2% | -1% | -5% | -8%
COc1ccc2c(C)c(CC(=O)N3CCN(C(=O)C4COc5ccccc5O4)CC3)c(=O)oc2c1 (centres undefined) | 23µM* | -8% | / | -4% | -1% | 2%
CCCCNC(=O)N1CCN(c2ccnc3cc(Cl)ccc23)CC1 | 21µM* | -9% | / | 0% | 1% | -1%
CCOC(=O)c1[nH]c2ccc(F)cc2c1NC(=O)c1cc(OC)c(OC)c(OC)c1 | 7.3µM* | 1% | 22µM* | 0% | 8% | 1%
O=C1CCN(S(=O)(=O)c2ccccc2)CCN1CCOCc1ccc(F)cc1 | -8% | -4% | / | -1% | 1% | -1%
O=C(NC(=S)Nc1cccc2cccnc12)c1ccccc1 | 0% | 6% | 0% | ? | ? | 7.6µM*
Cn1nc(C(C)(C)C)cc1C(=O)NCc1cc(F)cc2c1OCOC2 | 2.6µM* | -12% | / | -22% | -30% | -1%
COc1cc(/C=c2\s/c(=C\C(=O)C(C)(C)C)[nH]c2=O)cc(OC)c1OC | ? | -3% | -8% | -6% | -14% | -10%
SMILES | ELG1 repair inh | ELG1 genotox | SMN2 splice up | NPC1 prom act | Rab9 prom act | FLuc counter
O=C(NNC(=O)c1ccc2c(=O)n3c(nc2c1)CCC3)c1ccc(Cl)cc1 | -6% | -1% | / | 0% | 2% | -2%
Cc1cc(C)cc(NC(=O)c2ccc3c(c2)CCN3S(C)(=O)=O)c1 | -3% | 0% | / | 0% | -5% | ?
CN1CCN(c2ccc(NC(=O)COc3ccccc3)cc2Cl)CC1 | ? | ? | / | 4.5µM* | 4µM* | 21µM*
O=C(Nc1cccc(Cl)c1)Nc1csc([N+](=O)[O-])c1 | ? | -8% | / | -6% | -14% | 19µM*
Cc1ccccc1NC(=O)COc1ccc2oc3c(c2c1)CCCC3 | / | / | -2% | / | / | -2%
CC(C)(C)c1ccc(OCCC(=O)Nc2cccc(S(=O)(=O)N3CCCC3)c2)cc1 | ? | ? | / | -6% | -17% | -4%
CC(C)CNS(=O)(=O)c1ccccc1C(=O)N1CCCCC1 | ? | -5% | 5% | 1% | 5% | 4%
COc1cccc(-c2c(C(=O)N/N=C(\C)c3cccs3)nnn2-c2nonc2N)c1 | -9% | -4% | / | -4% | -1% | 4%
Cc1ccccc1Nc1nc(-c2ccccc2)c(C(=O)Nc2cccnc2)s1 | 23µM* | -2% | 4% | 0% | 2% | 15µM*
CC(C)(C)C(=O)C1C(=O)c2ccccc2C1=O | / | / | -5% | / | / | /
CNC(=S)Nc1cccc2[nH]ncc12 | 10% | 0% | -4% | 0% | -6% | 0%
O=C1C=C(c2cccs2)C[C@H](c2ccccc2)[C@H]1n1nnc([N+](=O)[O-])n1 | -30% | -2% | -29% | -12% | 0% | 2%
CCc1ccc2[nH]c3nc(SCCN4CCOCC4)nnc3c2c1 | 26µM* | -6% | / | -3% | 2% | ?
CNC(=O)c1csc(-c2ccc(Cl)cc2)n1 | ? | ? | 24% | 11% | ? | ?
O=C(O)c1cnn2c1NC(c1cccs1)CC2C(F)(F)F (centres undefined) | -1% | 1% | / | 5% | 5% | 2%
CCc1nnc2c(NCCc3ccc(OC)c(OC)c3)nc3ccccc3n12 | 1% | -2% | 6% | -2% | -3% | -17%
COc1ccc(-c2nnc(-c3ccc(F)cc3)o2)cc1 | ? | 3.7µM* | / | 1.3µM* | 1µM* | 2.1µM*
CC(C)(C)c1ccc(Oc2coc3cc(OCC(=O)O)ccc3c2=O)cc1 | ? | 1% | / | 1% | -11% | 2.1µM*
CN1C(=O)/C(=N/OC(=O)c2ccccc2)c2ccccc21 | ? | 0% | -8% | -5% | -3% | 7.6µM*
CCc1cc(C(=O)O)c(NC(=O)/C=C/c2ccc(OC)cc2)s1 | ? | ? | / | 2.5µM* | 2.8µM* | 12µM*
O=C(O)CCC(=O)Nc1ccc(N=Nc2ccccc2)cc1 | ? | 10% | 10% | 12% | 16% | 11µM*
CS(=O)(=O)N(CC(=O)Nc1ccccc1C(=O)N1CCOCC1)c1ccc(F)c(Cl)c1 | 5% | 1% | / | -3% | / | -2%
CC1(C)SC(=S)N(Cc2ccc3c(c2)OCO3)C1N(O)C(=O)NC1CCCCC1 (centres undefined) | -7% | -3% | 1% | -4% | -3% | 6%
CCCCn1c(N)c(N(CCOC)C(=O)CSc2nnc(-c3ccc(C(C)(C)C)cc3)n2N)c(=O)[nH]c1=O | -3% | -2% | / | -2% | 0% | ?
